DT40 TDP1 no CPT = qHTS for Inhibitors of human tyrosyl-DNA phosphodiesterase 1 (TDP1): qHTS in cells in absence of CPT; DT40 Tdp1-/- hTDP1 cells, no CPT, ATP luminescence, 48 h; actives 15% (n = 420,000); Potency, µM (highest dose often 46.2 µM), for the others: at the highest dose activity change, negative = growth inhibition, most hits filed as inhibitors; note: nearly all actives have a fitted effect of over 55% in size
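Camptothecin absent (DMSO only). Human TDP1-complemented DT40 knockout cells, 400 cells/well, 37 °C for minimum 48 hr; ATP measured via CellTiter-Glo, 30 min dark incubation, luminescence.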
Gal4-VP16 FLuc = VP16 counterscreen qHTS for inhibitors of ROR gamma transcriptional activity; Drosophila S2 Gal4-VP16 UAS-luciferase, luminescence, 20 h; actives 3.5% (n = 310,000); Potency, µM (doses to about 53.6 µM), for inactives: top-dose activity, negative = inhibition, actives largely listed as inhibitors; AID 2546, 2010;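 note: Gal4-VP16 expression switched on by copper sulfate through the metallothionein promoter; nearly all actives have a fitted effect of over 50% in size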
TDP1 cell CPT = qHTS for Inhibitors of human tyrosyl-DNA phosphodiesterase 1 (TDP1): qHTS in cells in presence of CPT. chicken DT40 Tdp1-/-;hTDP1 cells + 20 nM CPT, ATP luminescence, 48 h. Potency, µM (top dose mostly 46.2 µM), for the others: top-dose activity change, negative = growth inhibition, usual class: inhibitors. actives 12% (n = 420,000). AID 686979, 2013; note: nearly all actives have a fitted effect of over 55% in size
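Cell growth measured by CellTiter-Glo luminescence after a minimum 48 h, 37 C compound exposure with 20 nM CPT in Tdp1-knockout DT40 cells stably expressing hTDP1, seeded 400/well; qHTS titration format.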
TDP1 block = qHTS Assay for Inhibitors of Tyrosyl-DNA Phosphodiesterase (TDP1). Tyrosyl-DNA phosphodiesterase 1 (Homo sapiens), Q9NUW8. recombinant TDP1, AlphaScreen DNA substrate cleavage. Potency, µM (top dose mostly 130 µM), without a hit: at the highest dose activity change, negative = inhibition, actives largely listed as inhibitors. actives 0.28% (n = 350,000); note: nearly all actives have a fitted effect of over 40% in size
Target sequence (Q9NUW8 whole entry, looked up): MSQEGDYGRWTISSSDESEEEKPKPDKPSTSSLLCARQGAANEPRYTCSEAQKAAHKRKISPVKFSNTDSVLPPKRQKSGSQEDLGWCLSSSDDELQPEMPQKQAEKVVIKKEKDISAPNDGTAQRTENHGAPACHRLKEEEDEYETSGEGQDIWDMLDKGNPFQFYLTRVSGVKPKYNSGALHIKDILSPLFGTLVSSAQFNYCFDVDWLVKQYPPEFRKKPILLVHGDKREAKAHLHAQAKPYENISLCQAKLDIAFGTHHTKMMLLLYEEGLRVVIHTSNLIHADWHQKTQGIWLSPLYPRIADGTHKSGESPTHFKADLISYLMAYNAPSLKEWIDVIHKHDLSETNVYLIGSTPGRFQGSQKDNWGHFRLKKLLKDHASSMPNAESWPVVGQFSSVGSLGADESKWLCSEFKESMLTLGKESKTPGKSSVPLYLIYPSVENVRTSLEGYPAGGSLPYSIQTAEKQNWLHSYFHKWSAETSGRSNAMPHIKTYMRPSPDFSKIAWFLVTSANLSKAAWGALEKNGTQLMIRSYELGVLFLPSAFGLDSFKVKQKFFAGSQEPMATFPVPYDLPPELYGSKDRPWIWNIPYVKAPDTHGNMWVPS
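Steps: enzyme plus compound, 15 min RT; add biotin/phosphotyrosine-FITC oligonucleotide (15 nM final), react 5 min; add donor/acceptor beads (10 ug/ml final), 10 min; read AlphaScreen. Tdp1 at 1 nM final.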
RORgamma inh = qHTS for inhibitors of ROR gamma transcriptional activity. Nuclear receptor ROR-gamma (Mus musculus), P51450. Drosophila S2 Gal4-RORgamma UAS-luciferase reporter, 20 h. Potency, µM (titrated, usually from 53.6 µM), for inactives: at the highest dose activity change, negative = inhibition, hits mostly inhibitors. actives 5.4% (n = 310,000). AID 2551, 2010; note: nearly all actives have a fitted effect of over 60% in size
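In this cell-based reporter format, copper sulfate (700 uM final) drives Gal4–ROR gamma fusion expression from a metallothionein promoter in Drosophila Schneider cells; compounds preincubated 1 hr, reporter read after 20 hr at ambient temperature.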
Numbers without * were called inactive; ? = inconclusive; . = no result shown; [ ] = dose if it differs, or a comment. Compounds with a hit are over-represented: about 19% of the library has one in this group of screens. Calls come from the whole dose curve; as a rule, active = well fitted curve in the direction sought with a large enough effect; inconclusive = small, poorly fitted or top-dose-only effect, or another doubt; inactive = no such curve, though single readings can be large; an effect the other way counts as inactive or inconclusive. % is set by controls: 0 for no effect and ±100 for the full control effect; potency is the fitted concentration of half-maximal effect.

SMILES	DT40 TDP1 no CPT	Gal4-VP16 FLuc	TDP1 cell CPT	TDP1 block	RORgamma inh
CC(=O)Nc1cccc(C(=O)N(CCc2ccccc2)Cc2ccccc2)c1	?	-7.8%	-24.2%	-9.4%	-3.9%
CCCC(=O)NCc1nc2ccccc2n1C	-2.2%	7.5%	-0.7%	2.3%	-13.2%
COCCCN(C(=S)Nc1c(C)cc(C)cc1C)C(C)c1ccccn1 (stereo not given)	20.6µM*	?	?	-0.6%	14.1µM*
O=C(CN(Cc1ccccc1)S(=O)(=O)c1ccccc1)N/N=C/c1ccccc1[N+](=O)[O-]	20.6µM*	0.8%	?	5.1%	?
CC(=O)c1ccc(NC(=O)CN2CCC(NC(=O)C3CCCCC3)CC2)cc1	-22.0%	14.2%	-1.5%	2.8%	-32.4%
COC(=O)c1c(NC(=S)Nc2ccc(CC(=O)O)cc2)sc(C)c1C	1.2%	3.6%	1.7%	-1.9%	4.9%
Cc1ccc(Cl)cc1N1CCN(CCNC(=O)Nc2ccccc2Cl)CC1	11.6µM*	.	16.4µM*	0.0%	.
O=C(/C=C/c1ccco1)OCc1nnc(-c2ccccc2)o1	-21.9%	1.0%	-10.5%	25.1µM*	24.2%
CC(C)(C)[C@H]1COC(=O)[C@H](Cc2ccc(F)cc2)CC/C=C/C[C@@H](CC(=O)N[C@H](CO)Cc2ccccc2)C(=O)N1	20.6µM*	.	?	0.0%	.
Cc1nc(C)c(-c2csc(Nc3ccc(O)cc3C)n2)s1	5.8µM*	-10.2%	16.4µM*	.	?
CCOc1ccc(CNC(=O)C2CCCN(S(=O)(=O)N(C)c3ccc(F)cc3)C2)cc1OC (stereo not given)	13µM*	.	14.6µM*	1.0%	.
CN(C(=O)C1CCCN(S(=O)(=O)c2cccc([N+](=O)[O-])c2)C1)C1CCS(=O)(=O)C1 (stereo not given)	-5.4%	-17.8%	5.1%	5.1%	4.9%
COc1ccc2c(c1)OC1=C(C(=O)CCC1)C2C1=C(O)CCCC1=O (stereo not given)	-20.4%	9.8%	-11.6%	-10.3%	11.2µM*
O=C(NCC1CCCO1)c1ccc(Oc2ccc([N+](=O)[O-])cc2)cc1 (stereo not given)	23.1µM*	-0.4%	?	-5.1%	?
Cc1ccc(CNC(=O)Cn2cccc2C(=O)c2ccccc2C)cc1	?	8.8%	?	0.0%	?
CC1=C(C(=O)OC2CCCCC2)C(c2ccccc2Br)NC(=O)N1 (stereo not given)	?	4.6%	?	.	-1.0%[1.91 µM]
COc1cc2c(NC3CCN(C)CC3)nc(N3CCCCC3)nc2cc1OCCCN(C)C	10µM*	.	3.98µM*	.	.
O=C(CCN1C(=O)C2CCCCC2C1=O)N1CCN(S(=O)(=O)c2cccc(F)c2)CC1 (stereo not given)	7.1%	.	17.9%	2.2%	.
O=C(Nc1ccccc1C(=O)N/N=C/c1ccco1)c1ccccc1	-19.4%	?	2.3%	5.6%	7.94µM*
COC(=O)C1=C(C)NC(C)=C(C(=O)OCCSc2ccccc2)[C@@H]1C	?	5.6%	?	?	?
COc1ccc(C2c3c(-c4ccccc4O)n[nH]c3C(=O)N2Cc2ccco2)cc1OC (stereo not given)	-20.3%	-3.2%	-6.5%	12.6%	6.8%
Cc1ccccc1-c1nc2c(s1)CCc1onc(-c3cccc([N+](=O)[O-])c3)c1-2	-13.5%	.	9.1%	1.7%	.
Cc1ccc(NC(=O)Cn2c(=O)n(CCc3ccccc3)c(=O)c3c4c(sc32)CCCC4)c(C)c1	4.9%	.	5.1%	1.8%	.
Cc1nnc(C)c2c(C)n(C(C)c3ccccc3)c(C)c12 (stereo not given)	11.6µM*	-7.7%	16.4µM*	6.1%	-2.1%
Cc1ccc(Cn2c(=S)[nH]c3ccccc3c2=O)cc1	9.2%	6.31µM*	0.3%	.	3.98µM*
O=Cc1c(OCc2ccccc2)ccc2ccccc12	-13.9%	-9.5%	-14.4%	2.7%	14.0%
COC(=O)[C@]1(CC(C)C)N[C@H](c2ccc(SC3CCCCC3)c(OC)c2)[C@@H]2C(=O)N(C)C(=O)[C@@H]21	18.4µM*	.	?	0.2%	.
O=C(CCCc1cccs1)N1CCN(S(=O)(=O)c2ccccc2Br)CC1	-20.9%	-1.7%	-10.7%	-2.1%	22.9%
